# In article PMC7862700, “An all-to-all approach to the identification of sequence-specific readers for epigenetic DNA modifications on cytosine”:
# Legend:
# Assay in all cases: DAPPL (digital affinity profiling via proximity ligation, sequencing); 10 mM Tris-HCl pH 7.5, 50 mM NaCl, 1 mM DTT, 4% glycerol, room temperature, 30 min; GST-TFs on glutathione beads, 16-mer random dsDNA library, 0.1% formaldehyde crosslink after washing; high values mean tight binding
# Details in all cases: protein: recombinant; tags: N-terminal GST; dsDNA, one strand shown
# CRX = CRX (Homo sapiens, UniProt O43186 1-299)
# Outline: (§1)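 Human transcription factors fused to GST were expressed in yeast, captured on glutathione beads, given DNA barcodes and pooled with a GST-only negative control. Pools were incubated with 200 nmole of a 16-mer random double-stranded DNA library in Tris/NaCl/DTT/glycerol buffer at room temperature for 30 min. They were then washed, crosslinked with 0.1% formaldehyde, proximity-ligated (BsaI/T4 ligase, 1 h, 37 °C), PCR-amplified and sequenced on an Illumina NextSeq500. Binding signal is each 6-mer's read frequency for a factor divided by its frequency for the GST control.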
# ELF5 = target: T1, ELF5 (Homo sapiens, UniProt Q9UKW6-2 1-255)
# T1 sequence: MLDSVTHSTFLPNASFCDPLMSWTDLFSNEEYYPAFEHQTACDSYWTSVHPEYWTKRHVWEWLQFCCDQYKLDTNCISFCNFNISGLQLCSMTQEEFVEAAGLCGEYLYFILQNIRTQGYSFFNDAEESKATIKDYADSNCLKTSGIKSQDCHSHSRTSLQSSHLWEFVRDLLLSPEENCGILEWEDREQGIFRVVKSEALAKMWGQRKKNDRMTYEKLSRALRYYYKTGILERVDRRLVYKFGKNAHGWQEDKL
# Outline: as §1
# ELK3 = target: T2, ELK3 (Homo sapiens, UniProt P41970 1-407)
# T2 sequence: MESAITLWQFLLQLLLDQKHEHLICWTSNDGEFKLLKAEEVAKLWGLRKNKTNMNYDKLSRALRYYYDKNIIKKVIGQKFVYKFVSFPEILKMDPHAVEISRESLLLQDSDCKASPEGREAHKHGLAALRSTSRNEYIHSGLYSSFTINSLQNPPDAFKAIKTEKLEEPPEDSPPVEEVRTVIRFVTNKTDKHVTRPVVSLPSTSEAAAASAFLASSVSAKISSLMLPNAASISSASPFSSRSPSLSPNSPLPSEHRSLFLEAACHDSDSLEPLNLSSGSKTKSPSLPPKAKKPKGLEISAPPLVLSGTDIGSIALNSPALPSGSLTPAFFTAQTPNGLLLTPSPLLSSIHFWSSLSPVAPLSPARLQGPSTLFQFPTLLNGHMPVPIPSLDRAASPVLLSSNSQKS
# Outline: as §1
# ELF3 = target: T3, ELF3 (Homo sapiens, UniProt P78545 1-371)
# T3 sequence: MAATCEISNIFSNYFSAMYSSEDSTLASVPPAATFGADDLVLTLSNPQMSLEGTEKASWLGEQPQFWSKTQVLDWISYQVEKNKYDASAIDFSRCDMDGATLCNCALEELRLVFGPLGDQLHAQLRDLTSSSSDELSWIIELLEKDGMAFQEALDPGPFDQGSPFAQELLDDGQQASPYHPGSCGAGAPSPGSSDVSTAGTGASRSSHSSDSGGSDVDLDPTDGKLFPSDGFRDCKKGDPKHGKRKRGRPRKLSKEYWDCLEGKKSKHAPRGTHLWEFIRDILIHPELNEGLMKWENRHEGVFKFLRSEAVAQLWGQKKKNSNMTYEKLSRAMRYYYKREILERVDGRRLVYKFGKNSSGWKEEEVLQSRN
# Outline: as §1
# EHF = target: T4, EHF (Homo sapiens, UniProt Q9NZC4 1-300)
# T4 sequence: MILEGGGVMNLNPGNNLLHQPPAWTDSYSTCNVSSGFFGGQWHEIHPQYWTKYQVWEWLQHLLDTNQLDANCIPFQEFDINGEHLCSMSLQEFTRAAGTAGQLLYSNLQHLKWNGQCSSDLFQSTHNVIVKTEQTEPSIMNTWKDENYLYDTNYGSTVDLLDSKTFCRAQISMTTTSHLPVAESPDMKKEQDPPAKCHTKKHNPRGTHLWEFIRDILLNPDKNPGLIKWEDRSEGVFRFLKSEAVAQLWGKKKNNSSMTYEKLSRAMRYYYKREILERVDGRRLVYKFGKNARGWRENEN
# Outline: as §1
# ETS2 = target: T5, ETS2 (Homo sapiens, UniProt P15036 1-469)
# T5 sequence: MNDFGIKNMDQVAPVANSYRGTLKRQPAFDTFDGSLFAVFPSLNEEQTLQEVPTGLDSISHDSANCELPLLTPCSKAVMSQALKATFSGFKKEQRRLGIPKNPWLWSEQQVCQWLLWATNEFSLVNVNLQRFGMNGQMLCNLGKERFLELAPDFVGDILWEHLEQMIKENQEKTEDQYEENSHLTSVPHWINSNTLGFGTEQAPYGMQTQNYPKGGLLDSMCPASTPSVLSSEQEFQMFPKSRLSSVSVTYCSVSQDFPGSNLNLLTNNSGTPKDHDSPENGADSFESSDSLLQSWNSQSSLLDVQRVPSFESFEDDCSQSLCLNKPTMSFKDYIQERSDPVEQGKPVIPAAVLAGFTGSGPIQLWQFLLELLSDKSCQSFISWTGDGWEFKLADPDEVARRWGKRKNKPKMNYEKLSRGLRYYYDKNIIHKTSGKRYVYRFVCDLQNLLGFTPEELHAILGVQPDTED
# Outline: as §1
# SPDEF = target: T6, SPDEF (Homo sapiens, UniProt O95238 1-335)
# T6 sequence: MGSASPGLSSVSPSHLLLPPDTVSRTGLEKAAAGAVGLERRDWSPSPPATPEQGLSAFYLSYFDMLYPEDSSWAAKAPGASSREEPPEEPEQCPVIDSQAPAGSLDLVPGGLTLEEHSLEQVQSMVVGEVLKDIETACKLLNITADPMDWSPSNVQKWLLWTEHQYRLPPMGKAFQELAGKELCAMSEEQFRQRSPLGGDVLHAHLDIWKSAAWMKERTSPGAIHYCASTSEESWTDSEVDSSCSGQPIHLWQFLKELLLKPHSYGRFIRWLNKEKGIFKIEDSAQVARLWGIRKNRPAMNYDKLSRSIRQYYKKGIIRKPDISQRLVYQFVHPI
# Outline: as §1
# ETV3 = target: T7, ETV3 (Homo sapiens, UniProt P41162-2 1-143)
# T7 sequence: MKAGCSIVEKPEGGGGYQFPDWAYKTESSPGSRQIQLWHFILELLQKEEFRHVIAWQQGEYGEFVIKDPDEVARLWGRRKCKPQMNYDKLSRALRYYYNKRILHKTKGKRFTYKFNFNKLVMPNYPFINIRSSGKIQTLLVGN
# Outline: as §1
# ETV7 = target: T8, ETV7 (Homo sapiens, UniProt Q9Y603 1-341)
# T8 sequence: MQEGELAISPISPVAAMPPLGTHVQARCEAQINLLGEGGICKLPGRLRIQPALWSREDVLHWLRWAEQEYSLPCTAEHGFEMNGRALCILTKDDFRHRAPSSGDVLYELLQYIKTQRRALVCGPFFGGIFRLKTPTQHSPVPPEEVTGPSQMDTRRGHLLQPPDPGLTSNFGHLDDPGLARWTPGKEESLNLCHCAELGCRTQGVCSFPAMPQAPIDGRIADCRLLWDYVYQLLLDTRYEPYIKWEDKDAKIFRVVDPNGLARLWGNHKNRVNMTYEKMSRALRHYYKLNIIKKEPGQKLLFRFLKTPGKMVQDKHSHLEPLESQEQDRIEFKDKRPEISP
# Outline: as §1
# Sequence of CRX (O43186 whole entry, the tested form may be a part): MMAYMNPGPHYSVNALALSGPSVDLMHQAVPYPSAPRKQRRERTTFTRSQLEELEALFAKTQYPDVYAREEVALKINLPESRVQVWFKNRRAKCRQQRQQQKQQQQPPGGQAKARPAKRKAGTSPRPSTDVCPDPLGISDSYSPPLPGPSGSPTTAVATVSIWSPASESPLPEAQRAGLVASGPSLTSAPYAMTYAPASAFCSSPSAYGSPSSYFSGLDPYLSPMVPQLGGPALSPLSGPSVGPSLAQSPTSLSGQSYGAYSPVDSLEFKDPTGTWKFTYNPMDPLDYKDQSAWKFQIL
sequence,measurement,setting,value
GCGTAA,binding signal,CRX,"1.03 fold enrichment (6-mer frequency, TF over GST control)"
GGGATA,binding signal,CRX,"1.04 fold enrichment (6-mer frequency, TF over GST control)"
TAAGTG,binding signal,CRX,"1.14 fold enrichment (6-mer frequency, TF over GST control)"
TAAGGA,binding signal,CRX,"1.22 fold enrichment (6-mer frequency, TF over GST control)"
same,binding signal,ELF5,"1.32 fold enrichment (6-mer frequency, TF over GST control)"
ATTGGA,binding signal,CRX,"1.03 fold enrichment (6-mer frequency, TF over GST control)"
GTTTAG,binding signal,CRX,"1 fold enrichment (6-mer frequency, TF over GST control)"
AGTTAT,binding signal,ELK3,"1 fold enrichment (6-mer frequency, TF over GST control)"
same,binding signal,ELF3,"1.08 fold enrichment (6-mer frequency, TF over GST control)"
GAGCTA,binding signal,EHF,"1 fold enrichment (6-mer frequency, TF over GST control)"
same,binding signal,ELF3,"1.02 fold enrichment (6-mer frequency, TF over GST control)"
CGCGGA,binding signal,ELF3,"1.07 fold enrichment (6-mer frequency, TF over GST control)"
same,binding signal,ETS2,"1 fold enrichment (6-mer frequency, TF over GST control)"
same,binding signal,SPDEF,"1.03 fold enrichment (6-mer frequency, TF over GST control)"
same,binding signal,ELF5,"1.03 fold enrichment (6-mer frequency, TF over GST control)"
same,binding signal,ETV3,"1.01 fold enrichment (6-mer frequency, TF over GST control)"
GCGGAT,binding signal,CRX,"1.2 fold enrichment (6-mer frequency, TF over GST control)"
same,binding signal,SPDEF,"1.25 fold enrichment (6-mer frequency, TF over GST control)"
AAGCCG,binding signal,CRX,"1.42 fold enrichment (6-mer frequency, TF over GST control)"
same,binding signal,ETV7,"1.05 fold enrichment (6-mer frequency, TF over GST control)"
